p53ts 32C kill: cytotoxicity in p53ts cells at permissive temperature. H1299-p53A138V at 32C, ATP luminescence viability, 24 h. Potency, µM (highest dose often 46.1 µM), for inactives: at the highest dose activity change, negative = cytotoxicity, hits mostly cytotoxic. 130,000 compounds, 0.93% hits. AID 924;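 also: 0% = DMSO and -100% = full killing by reference compound; nearly all actives have a fitted effect of over 55% in size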
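Viability by ATPlite luminescence after 24 h compound treatment (up to 46 uM) at the permissive 32C. Cells are H1299 carrying p53 A138V. Scale runs from DMSO basal to 100 uM tamoxifen as full kill; AC50 from Hill fits.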
p53ts 39C tox: cytotoxicity in p53ts cells at nonpermissive temperature. H1299-p53A138V viability at 39C, ATP luminescence, 24 h. Potency, µM (series often up to 46.1 µM), without a hit: at the highest dose activity change, negative = cell killing, hits mostly cytotoxic. 130,000 compounds, 1.5% hits. AID 902; also: % is scaled to controls: 0 for no effect and ±100 for the full control effect; nearly all actives have a fitted effect of over 55% in size
Imprint erasure: induces erasure of genomic imprints in mouse ES cells; mouse ES Peg3-LacZ reporter, beta-gal luminescence, 40 h; 110,000 compounds, 0.02% hits; AID 1948; Potency, µM (series often up to 60.7 µM), inactives show at the highest dose activity change, positive = activation, usual class: activators
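Imprint erasure is scored as LacZ activity from the silenced maternal Peg3 allele in feeder-free female ES cells cultured 40 h with LIF. Luminescence is normalized to in-plate negative controls and fitted to the Hill equation.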
Starred values were filed as active, the others as inactive; ? = inconclusive; / = no result shown; ! = not confirmed by another sample; [ ] = another dose, or the depositor's remark. Most compounds without a hit are left out; they make up all but 1.6% or so of the library. Calls follow the shape of the dose curve; as a rule, active = well fitted curve in the direction sought with a large enough effect; inconclusive = small, poorly fitted or top-dose-only effect, or another doubt; inactive = no such curve, though single readings can be large; an effect the other way counts as inactive or inconclusive. Potency is read from the fitted curve at half-maximal effect.

SMILES | p53ts 32C kill | p53ts 39C tox | Imprint erasure
CCN(CC)S(=O)(=O)c1nnc(NC(=O)COc2ccccc2)s1 | -4% | -5% | -6%[10.9 µM]
O=C(Nc1ccc2c(c1)nc1n2CCSC1)c1ccccc1 | 3.2µM* | 6.3µM* | -74%
O=C(N/N=C/c1ccc(O)cc1O)c1cc(-c2ccccc2)n[nH]1 | -16% | 10µM* | /
Clc1ccccc1-c1ccc2ncnc(N3CCNCC3)c2c1 | 28% | 5% | 10µM*
O=S(=O)(c1ccccc1)c1nc(-c2ccc(F)cc2)oc1NCc1ccccc1 | 7% | -8% | -7%[10.9 µM]
CN1C(=O)c2ccccc2Sc2ccc(NC(=O)N3CCN(c4ccccc4F)CC3)cc21 | 16% | 39% | -4%[10.9 µM]
CCc1nnc2c(Nc3cc(OC)c(Cl)cc3OC)nc3ccccc3n12 | 0% | -3% | 7%[10.9 µM]
Cc1cc(C(=O)Cn2nnc3ccccc3c2=O)c(C)n1Cc1cccs1 | 16µM* | 13µM* | -30%
CCOc1ccccc1C(=O)N1CCC(c2nc3ccccc3o2)CC1 | -8% | 6% | -14%[10.9 µM]
COc1ccc(NC(=O)c2c(C)oc3ccc(O)c(CN4CCN(Cc5ccccc5)CC4)c23)cc1Cl | 8% | -16% | -17%[10.9 µM]
COc1ccc(-c2nc3cnc(Oc4cccc(Cl)c4)nc3n(C3CC3)c2=O)cc1 | -20% | -25% | -3%
Cc1ccc(NC(=O)CN2C(=O)C(c3ccc(F)cc3)=NC2(C)C)c(C)c1 | 7% | -11% | -2%[10.9 µM]
Cc1ccc(S(=O)(=O)N(CC(=O)Nc2ccc3c(c2)OCO3)c2ccc(C)c(Cl)c2)cc1 | 12% | 3% | -9%[10.9 µM]
Cc1nc2c(C(=O)NCc3ccccc3)cnn2c(C)c1Cc1ccc(F)cc1 | -3% | ? | -20%[10.9 µM]
CC(Cc1ccc(O)c(O)c1)C(C)Cc1ccc(O)c(O)c1 (configuration not stated) | 13% | ? | -5%
Cc1cccc(-n2ncc3c(N4CCCC4)ncnc32)c1 | 3.2µM* | 5µM* | -23%
COc1ccc(NC(=O)c2oc3ccccc3c2NC(=O)c2cc(=O)c3c(C)cc(C)cc3o2)cc1 | 8% | 12% | 12%[10.9 µM]
Cc1ccc(N2C(=O)c3ccccc3C2O)nc1 (configuration not stated) | 4µM* | 5µM* | -93%
COc1ccc(NC(=O)CSc2nc3ccccc3nc2N2CCC(C)CC2)cc1 | 11% | 3% | -6%[10.9 µM]
NC(=NC1C2CC3CC(C2)CC1C3)Nc1ccc(I)cc1 (configuration not stated) | -8% | 25µM* | -10%
CCN(CC)CCOC(=O)c1ccc(NC(=O)COc2cc(=O)n(CC)c3ccccc23)cc1 | -10% | -18% | -11%
CN(C(=O)CSc1nc2ccccc2n1CC(=O)N(C)c1ccc(F)cc1)c1ccccc1 | 1% | 10% | -10%[10.9 µM]
CNCCC=C1c2ccccc2CCc2ccccc21 | 20µM*! | 20µM*! | -36%
CC1Cc2ccccc2N1C(=O)CSc1nnc(-c2cccc(Cl)c2)o1 (configuration not stated) | -1% | -12% | 9%[10.9 µM]
Cc1cccc(CNc2ncnc3ccc(-c4cccc(C#N)c4)cc23)c1 | ? | ? | -24%
SMILES | p53ts 32C kill | p53ts 39C tox | Imprint erasure
C[C@@]12CCC(=O)C=C1CC[C@H]1C2[C@@H](O)C[C@]2(C)[C@@H]1CC[C@@]2(O)C(=O)CO (some centres not stated) | / | / | -8%[10.9 µM]
CCN1C(=O)c2ccccc2S(=O)(=O)c2ccc(C(=O)NCc3ccccc3OC)cc21 | 2% | -17% | -9%[10.9 µM]
COCCOC(=O)/C=C1/NC(=O)CS1 | 4% | -5% | -8%
CCOC(=O)c1ccc(NC(=O)c2nsc3ccccc23)cc1 | ? | 13µM* | -47%[10.9 µM]
O=C(CSc1nc2c([nH]c3ccccc32)c(=O)n1-c1ccccc1)Nc1cccc(C(F)(F)F)c1 | 3% | -17% | 12%[10.9 µM]
Cc1cccc2c1-c1sc(C(=O)NCc3ccc(Cl)cc3)cc1CO2 | -20% | ? | -7%[10.9 µM]
Cc1c(C(=O)Nc2ccccc2)sc2nc(-c3cc4cc(Cl)ccc4oc3=O)[nH]c(=O)c12 | -8% | 12% | -14%[10.9 µM]
CCN1CCN(Cc2ccccc2NC(=O)Nc2ccc(C)cc2)CC1 | -18% | -9% | -11%
Cc1nnc(SC(C)C(=O)Nc2ccc3c(c2)OCCO3)s1 (configuration not stated) | -1% | 3% | -8%
CCSc1ncc(Cl)c(C(=O)Nc2nc3ccc(OC)cc3s2)n1 | 0% | 9% | -7%[10.9 µM]
CCN1CCN(c2ncnc3c2cnn3-c2cc(Cl)ccc2C)CC1 | -2% | ? | 15%[10.9 µM]
COc1ccccc1C(=O)Nc1ccc2c(c1)nc(CCNC(C)=O)n2C | 13µM* | 13µM* | -13%
CCCC[C@@H]1C[C@H]1C(NC(=O)c1cccnc1)c1ccc(Cl)cc1 (some centres not stated) | ? | 13µM* | -22%
CCCCCCCCCCCCC(=O)N1CCCC[C@H]1CNC(=O)[C@@H](N)CCCCN | -7% | 32µM* | -35%
Cn1c(=O)[nH]c(=O)c2c1nc(CN1CCN(c3cccc(Cl)c3)CC1)n2CCCc1ccccc1 | 5µM* | 4µM* | -79%
O=C(Nc1nc(-c2ccc(Br)cc2)ns1)c1ccccc1F | -13% | -13% | -14%[10.9 µM]
Cc1cccc(NC(=O)CCN2CCN(c3ccccc3F)CC2)c1 | -3% | 17% | -13%[10.9 µM]
